Here are results for 16 compounds from PubChem BioAssay (NCI).

Structures are written as SMILES. This is part of a sample that, as a whole, favours compounds with a hit. Of some 83,000 tested, about 20% had one in any assay.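 Cells were grown in 96-well plates and exposed to the test compound at a single concentration for 48 hours; results are reported as percent growth, with values below 10 considered active.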 Unmarked numbers belong to inactive results. The source made the active and inactive calls.

Test systems include T-47D breast; BT-549 breast; MDA-MB-435 melanoma; SW-620 colon; MCF7 breast; HCT-116 colon; HCC-2998 colon; KM12 colon.
What all share (test): NCI-60 one-dose screen, 48 h (100 = growth as untreated, 0 = no growth, -100 = all killed)
Holding throughout (conditions): 10 µM unless noted

Consider `Cn1cc(-c2nc(-c3c[nH]c4ncccc34)cs2)c2cc(Br)ccc21`, for which the growth in the assay with T-47D breast is 84%; with BT-549 breast it was 99.8%; in the assay with MDA-MB-435 melanoma it was 79.8%; in the assay on SW-620 colon it was 95.8%; in the assay with MCF7 breast, 35.3%; in the assay on HCT-116 colon, 64.4%. Besides, the growth in the assay with HCC-2998 colon is 99.8%; in the assay with KM12 colon it was 62.5%.

Regarding `Cc1cc(C)c(NC(=O)c2sc3nc4c(cc3c2N)CCCC4)c(C)c1`, the growth was 36.2% in the assay with T-47D breast; 56.4% in the assay on BT-549 breast; -13.6% (active) in the assay on MDA-MB-435 melanoma; 30.5% with SW-620 colon; 23.7% in the assay on MCF7 breast; 29.9% in the assay with HCT-116 colon. The growth in the assay on HCC-2998 colon is 87.6%; in the assay on KM12 colon it was 34.9%.

Turning to `Cc1ccc(C)c2c1CCC2C(C)C` (stereo unspecified), the growth is 91.2% with T-47D breast; 100% with BT-549 breast; 108% with MDA-MB-435 melanoma; 106% with SW-620 colon; 107% in the assay on MCF7 breast; 96% with HCT-116 colon. Moreover, the growth in the assay on HCC-2998 colon and in the assay on KM12 colon was 101% in each case.

With `O=Cc1nc2ccccc2[nH]1`, the growth in the assay on T-47D breast is 91.9%; in the assay on BT-549 breast it was 101%; with MDA-MB-435 melanoma, 107%; with SW-620 colon, 101%; in the assay with MCF7 breast it was 96.4%; with HCC-2998 colon, 107%.

As to `Cn1cc(-c2nc(-c3c[nH]c4ncccc34)cs2)c2cc(Cl)ccc21`, the growth was 38.9% in the assay on T-47D breast; 70.6% with BT-549 breast; 51.9% in the assay with MDA-MB-435 melanoma; 73.3% with SW-620 colon; 17% with MCF7 breast; 80.6% in the assay on HCC-2998 colon. Moreover, the growth with KM12 colon was 9.88% (active).

With `COc1ccc2[nH]cc(-c3nc(-c4c[nH]c5ncccc45)cs3)c2c1`, the growth is 67.1% in the assay on T-47D breast; 36.8% in the assay on BT-549 breast; 54% with MDA-MB-435 melanoma; 19% in the assay on SW-620 colon; 32.5% with MCF7 breast; 70.4% with HCC-2998 colon.

On to `CC(C)=CCC/C(C)=C/CC/C(C)=C/CC/C(C)=C/CSC[C@H](NC(=O)CCCCCN1CCN(C)CC1)C(=O)NC1CCCCC1`, for which the growth with T-47D breast is 58.3%; with BT-549 breast it was 102%; with MDA-MB-435 melanoma it was 48.5%; in the assay with SW-620 colon it was -12.9% (active); in the assay with MCF7 breast, 17%; with HCC-2998 colon it was 63.8%. Also, the growth in the assay on KM12 colon was 81.7%.

For the compound `COC(=O)[C@]12CC[C@@H](C)[C@H](C)[C@@H]1C1=CC[C@@H]3[C@@]4(C)C[C@@H](OC(C)=O)[C@H](O)[C@@](C)(COC(C)=O)[C@@H]4[C@H](O)C[C@@]3(C)[C@]1(C)CC2`, the growth in the assay on T-47D breast is -66.3% (active); in the assay with BT-549 breast it was -85.8% (active); in the assay with MDA-MB-435 melanoma, -81.7% (active); in the assay on SW-620 colon, -80.9% (active); in the assay on MCF7 breast, -78.7% (active); with HCC-2998 colon it was -89.7% (active).

Regarding `C[C@H]1OC(=O)/C=C/[C@@H](O)[C@@H](O)CCCCCCCC[C@@H]1O`, the growth in the assay with T-47D breast was 59.9%; in the assay on BT-549 breast it was 105%; in the assay on MDA-MB-435 melanoma it was 106%; in the assay on SW-620 colon it was 102%; in the assay with MCF7 breast it was 101%; with HCC-2998 colon, 102%. Moreover, the growth in the assay on KM12 colon is 101%.

Regarding `CC1(C)c2ccccc2C(=O)C1(Br)Cc1ccccc1` (stereo unspecified), the growth is 60.6% with T-47D breast; 105% in the assay on BT-549 breast; 61.3% with MDA-MB-435 melanoma; 36.6% in the assay on SW-620 colon; 81.3% in the assay on MCF7 breast; 78.4% in the assay on HCC-2998 colon. The growth with KM12 colon was 90.9%.

With `CN1CCN(CCOc2ccc(-c3cnc4c(-c5cccc(F)c5)cnn4c3)cc2)CC1`, the growth in the assay on T-47D breast is 56.9%; in the assay with BT-549 breast it was 92.8%; in the assay on MDA-MB-435 melanoma, -47.8% (active); in the assay on SW-620 colon, -28.7% (active); in the assay on MCF7 breast, 37.4%; with HCT-116 colon, 23.9%. Moreover, the growth in the assay on KM12 colon was 11.4%.

Turning to `Oc1cccc2ccc(N/N=C/c3cc(CN4CCCCC4)c(O)c4ncccc34)nc12`, the growth is 25.3% with T-47D breast; 11.1% in the assay on BT-549 breast; 20.2% in the assay on MDA-MB-435 melanoma; 16% with SW-620 colon; 10.3% in the assay with MCF7 breast; 1.57% (active) with HCT-116 colon. For the same compound, the growth with KM12 colon was 9.18% (active).

As to `C=C(C)[C@@H]1CC[C@]2(C)[C@H](CC=C3[C@@H]4CC(C)(C)CC[C@]4(C=O)CC[C@]32C)[C@@]1(C)CCCN`, the growth is 79.1% in the assay with T-47D breast; 87.3% in the assay with BT-549 breast; 95.1% in the assay with MDA-MB-435 melanoma; 29.5% in the assay on SW-620 colon; 39% in the assay with MCF7 breast; 22.9% in the assay on HCT-116 colon. Also, in the assay with KM12 colon, the growth was 77.3%.

In the case of `CC(C)(C)n1cc(-c2ccnc(NCCCNS(=O)(=O)c3ccc(Cl)cc3)c2)c(-c2cccc(F)c2)n1`, the growth in the assay with T-47D breast is 46.5%; in the assay with BT-549 breast, 74.7%; in the assay on MDA-MB-435 melanoma, 85.6%; with SW-620 colon, 70.2%; in the assay on MCF7 breast, 60.5%; with HCT-116 colon it was 51.9%. In addition, in the assay with KM12 colon, the growth is 60.5%.

As for `CNC(=O)c1cc(Oc2ccc3nc(NC(=O)Nc4ccc(Cl)cc4)sc3c2)ccn1`, the growth in the assay with T-47D breast is 44%; in the assay with BT-549 breast it was 102%; in the assay with MDA-MB-435 melanoma, 64.1%; in the assay with SW-620 colon, 101%; in the assay with MCF7 breast it was 69.5%; in the assay on HCC-2998 colon it was 86.5%.

For `COc1cc2nc(Cl)nc(Nc3cccc(C(=O)/C=C/c4ccc(Cl)cc4)c3)c2cc1OC`, the growth is 71.1% in the assay with T-47D breast; 67% in the assay on BT-549 breast; 69.9% in the assay with MDA-MB-435 melanoma; -5.87% (active) in the assay with SW-620 colon; 19.7% in the assay with MCF7 breast; -0.905% (active) in the assay with HCT-116 colon. Moreover, the growth with KM12 colon is 40.5%.
